Results published in the supplement of paper PMC3545927.
The list shows a part of the results. How many sequences the whole screen found active is unknown.

Molecular target: furin, P09958
Assay: furin cleavage Z-score vs untreated control; higher = more cleavage, active = 3.5 or more, inactive = 1 or less, 8 variable residues between constant flanks
Summary of the method: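 The cleavage Z-score was derived for purified furin acting on 8-mer peptides held on magnetic beads and fused to a cDNA oligonucleotide. Digests lasted 7.5, 15 or 30 min at 1:10 enzyme:substrate in 50 mM HEPES pH 7.5 with CaCl2 and NaCl. Sequencing counts of released DNA, log-transformed against furin-free reactions, were lowess-adjusted and scaled by median absolute deviation.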

Chain of furin, P09958 (P09958 whole entry): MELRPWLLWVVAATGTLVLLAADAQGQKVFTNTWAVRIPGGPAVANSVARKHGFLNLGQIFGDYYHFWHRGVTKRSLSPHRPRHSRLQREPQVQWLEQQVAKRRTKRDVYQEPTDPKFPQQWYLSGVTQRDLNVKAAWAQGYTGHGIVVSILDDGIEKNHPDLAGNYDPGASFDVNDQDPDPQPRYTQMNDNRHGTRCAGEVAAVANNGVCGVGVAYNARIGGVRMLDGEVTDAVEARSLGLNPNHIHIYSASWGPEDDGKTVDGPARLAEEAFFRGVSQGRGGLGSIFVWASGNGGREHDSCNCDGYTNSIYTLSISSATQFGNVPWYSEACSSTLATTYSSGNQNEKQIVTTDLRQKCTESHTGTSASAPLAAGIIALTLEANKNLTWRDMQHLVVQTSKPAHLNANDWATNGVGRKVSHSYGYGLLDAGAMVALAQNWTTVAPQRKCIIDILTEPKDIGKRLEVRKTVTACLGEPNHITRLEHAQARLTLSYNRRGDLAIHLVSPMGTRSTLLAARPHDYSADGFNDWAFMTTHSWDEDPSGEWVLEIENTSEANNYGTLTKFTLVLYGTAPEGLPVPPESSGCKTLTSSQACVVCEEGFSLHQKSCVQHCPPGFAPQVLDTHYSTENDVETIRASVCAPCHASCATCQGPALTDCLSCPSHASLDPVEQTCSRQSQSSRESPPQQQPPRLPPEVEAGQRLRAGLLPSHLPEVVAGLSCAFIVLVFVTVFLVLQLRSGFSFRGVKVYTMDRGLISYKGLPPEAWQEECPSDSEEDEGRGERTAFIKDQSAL

Row | Sequence | furin cleavage Z-score (7.5 min) | furin cleavage Z-score (15 min) | furin cleavage Z-score (30 min)
1 | CAMEECSRHLAGNASASA [HC1733] | 0.727 (inactive) | 0.671 (inactive) | 1.88
2 | CAALTGTYVYAGNASASA [HC632] | 1.19 | -0.31 (inactive) | -0.691 (inactive)
3 | CAKPDYEPPVAGNASASA [HC1312] | 0.808 (inactive) | -0.123 (inactive) | 0.46 (inactive)
4 | CAEVPCHYPSAGNASASA [HC2369] | 0.223 (inactive) | 1.34 | 1.34
5 | CAVVWCSMSYAGNASASA [HC2028] | 0.181 (inactive) | 0.241 (inactive) | 0.133 (inactive)
6 | CAVQYLYGVGAGNASASA [HC510] | -0.596 (inactive) | -1.07 (inactive) | -0.127 (inactive)
7 | CANEECSQHLAGNASASA [HC1681] | 0.726 (inactive) | 1.58 | -0.0685 (inactive)
8 | CATTPCSMSWAGNASASA [HC1886] | 0.125 (inactive) | 0.0823 (inactive) | 0.51 (inactive)
9 | CAGSSRLDRSAGNASASA [FS-1208] | 1.21 | 1.38 | 0.97 (inactive)
10 | CAAPVRRDRSAGNASASA [FS-977] | 6.44 (active) | 6.02 (active) | 5.28 (active)
11 | CAGSSREVRSAGNASASA [FS-29] | 2.81 | 4.54 (active) | 4.54 (active)
12 | CADLEDRDRSAGNASASA [HC487] | -0.326 (inactive) | -1.64 (inactive) | -1.38 (inactive)
13 | CAFSSREERSAGNASASA [FS-589] | -0.625 (inactive) | -0.927 (inactive) | -2.43 (inactive)
14 | CASDFRRRRSAGNASASA [FS-868] | 9.07 (active) | 7.71 (active) | 7.52 (active)
15 | CAGSSRRRRSAGNASASA [FS-1334] | 9.7 (active) | 10.8 (active) | 6.42 (active)
16 | CALEQALDCEAGNASASA [HC1590] | -1.94 (inactive) | 0.416 (inactive) | -0.45 (inactive)
17 | CAGLVPRGSAAGNASASA [TR1] | 0.366 (inactive) | -0.466 (inactive) | -0.254 (inactive)
18 | CAMEEQSQHLAGNASASA [HC19] | 0.113 (inactive) | 0.699 (inactive) | 0.674 (inactive)
19 | CAAIPLEVIKAGNASASA [HC850] | -0.209 (inactive) | 0.792 (inactive) | -0.386 (inactive)
20 | CAGFRRSMDQAGNASASA [FS-2860] | -0.496 (inactive) | -0.187 (inactive) | 0.074 (inactive)
21 | CANQLRVKRSAGNASASA [FS-554] | 5.48 (active) | 5 (active) | 3.97 (active)
22 | CAGFRRFKRSAGNASASA [FS-240] | 8.1 (active) | 5.19 (active) | 7.05 (active)
23 | CAPSRRVKRSAGNASASA [FS-1149] | 8.11 (active) | 7.59 (active) | 5 (active)
24 | CALQRRKKKGAGNASASA [FS-1643] | -0.863 (inactive) | -0.718 (inactive) | 0.433 (inactive)

Row | Sequence | furin cleavage Z-score (7.5 min) | furin cleavage Z-score (15 min) | furin cleavage Z-score (30 min)
25 | CALQRRVKRSAGNASASA [FS-1463] | 3.17 | 3.78 (active) | 1.92
26 | CAPTHYVPESAGNASASA [HC1126] | 1.82 | -1.79 (inactive) | 0.876 (inactive)
27 | CAEVVTSAWVAGNASASA [HC2203] | -1.33 (inactive) | -0.0621 (inactive) | -0.753 (inactive)
28 | CASTTSRSACAGNASASA [HC1390] | 0.133 (inactive) | -0.0614 (inactive) | -0.754 (inactive)
29 | CALAGLSTLPAGNASASA [HC1048] | 0.519 (inactive) | 1.63 | 0.445 (inactive)
30 | CALKATCTANAGNASASA [HC1266] | 0.615 (inactive) | 2.96 | 1.42
31 | CACWRRMKRSAGNASASA [FS-1113] | 9.77 (active) | 10.5 (active) | 7.93 (active)
32 | CARTGKVKRSAGNASASA [FS-497] | 10.7 (active) | 9.35 (active) | 8.07 (active)
33 | CAKLFRVKRSAGNASASA [FS-1220] | 11.7 (active) | 10.7 (active) | 8.14 (active)
34 | CAECYDAGCAAGNASASA [HC920] | -0.745 (inactive) | 0.00773 (inactive) | -0.466 (inactive)
35 | CAGCPLPPPKAGNASASA [HC1317] | 0.693 (inactive) | -0.374 (inactive) | -0.0504 (inactive)
36 | CAVVPRGVNLAGNASASA [TR7] | 1.05 | -0.803 (inactive) | 1.14
37 | CAMEERSQHLAGNASASA [HC10] | -0.0717 (inactive) | -0.428 (inactive) | 1.49
38 | CALYREFDEMAGNASASA [HC1011] | 0.989 (inactive) | 0.494 (inactive) | -1.47 (inactive)
39 | CAVSPRVKRRAGNASASA [FS-1105] | 6.42 (active) | 5.9 (active) | 5.56 (active)
40 | CAVSPRVKRPAGNASASA [FS-1104] | -1.44 (inactive) | -0.535 (inactive) | -0.559 (inactive)
41 | CAGDKRVKRRAGNASASA [FS-159] | 8.54 (active) | 8.95 (active) | 8.22 (active)
42 | CAVSPTHYVPAGNASASA [HC1125] | 0.189 (inactive) | 0.58 (inactive) | -0.874 (inactive)
43 | CAGDSRVMRWAGNASASA [FS-591] | 0.599 (inactive) | -0.204 (inactive) | 0.578 (inactive)
44 | CALVHRVKRRAGNASASA [FS-274] | 13 (active) | 14.7 (active) | 10.7 (active)
45 | CALSPRVKRIAGNASASA [FS-687] | 8.46 (active) | 10.4 (active) | 8.69 (active)
46 | CAGDKELRTGAGNASASA [EK10] | -0.528 (inactive) | -3.59 (inactive) | -0.0871 (inactive)
47 | CALSPRPISYAGNASASA [HC737] | 0.872 (inactive) | 0.348 (inactive) | 0.915 (inactive)
48 | CALSPRTFHPAGNASASA [TR5] | -0.266 (inactive) | 0.174 (inactive) | -0.959 (inactive)
